# Screening data (PubChem BioAssay)
# Only some compounds are listed: those with a hit (about 19% of all), similar ones and a draw of the others.
# TDP1 inh – qHTS Assay for Inhibitors of Tyrosyl-DNA Phosphodiesterase (TDP1) | AID 485290, 2010 | recombinant TDP1, AlphaScreen DNA substrate cleavage | Tyrosyl-DNA phosphodiesterase 1 (Homo sapiens), Q9NUW8 | 0.28% of 350,000 active | Potency, µM (top dose mostly 130 µM), without a hit: at the top dose activity change, negative = inhibition, hits mostly inhibitors; further: potency means the concentration at half of the fitted maximal effect; nearly all actives have a fitted effect of over 40% in size
#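 AlphaScreen read-out: signal falls as enzyme removes the 3' tyrosine-FITC from a 5'-biotinylated DNA oligo (15 nM, 5 min, RT). Enzyme was E. coli-made recombinant Tdp1 at 1 nM, exposed to compound for 15 min beforehand; beads 10 ug/ml, 10 min.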
# Giardia kill – Small Molecules that selectively kill Giardia lamblia: qHTS; AID 540267, 2011; Giardia lamblia trophozoite viability; 0.15% of 340,000 active; activity change, % at 7.66 µM, hits read low; in the data active means activity change below about -80%; inconclusive means between about -30% and that limit;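 further: parasites exposed to compound for two days anaerobically before the ATP read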
#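 Anaerobic 48 hrs incubation at 37 deg C of 100 trophozoites/well with test compounds; ATPLite 1-Step luminescence, 15-30 min RT, reports cellular ATP as viability.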
# DT40 TDP1 CPT – qHTS for Inhibitors of human tyrosyl-DNA phosphodiesterase 1 (TDP1): qHTS in cells in presence of CPT; chicken DT40 Tdp1-/-;hTDP1 cells + 20 nM CPT, ATP luminescence, 48 h; Potency, µM (highest dose often 46.2 µM), without a hit: at the top dose activity change, negative = growth inhibition, actives largely listed as inhibitors; 12% of 420,000 active; AID 686979, 2013; further: potency means the concentration at half of the fitted maximal effect; nearly all actives have a fitted effect of over 55% in size
#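 Chicken DT40 Tdp1-/- cells stably complemented with human TDP1 were seeded at 400 cells/well in medium containing 20 nM camptothecin, exposed to pin-transferred compounds, and grown at 37 °C for at least 48 hr. Viability was read as ATP luminescence.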
# ELG1 DNA repair – qHTS screen for small molecules that inhibit ELG1-dependent DNA repair in human embryonic kidney (HEK293T) cells expressing luciferase-tagged ELG1; HEK293T ELG1-luciferase reporter, luminescence, 16 h; DNA damage induced by 5-fluorouridine; Potency, µM (titrated, usually from 46.1 µM), inactives show at the highest dose activity change, negative = inhibition, actives largely listed as inhibitors; 2.3% of 330,000 active; AID 504467, 2011; further: potency means the concentration at half of the fitted maximal effect; nearly all actives have a fitted effect of over 55% in size
#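 Quantitative HTS, concentration-response format. 2,000 cells/well co-treated with 5-fluorouridine and compound, 16 hr in 5% CO2 at 37 °C; ONE-Glo luminescence read after 30 min.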
# TDP1 cell noCPT – qHTS for Inhibitors of human tyrosyl-DNA phosphodiesterase 1 (TDP1): qHTS in cells in absence of CPT; DT40 Tdp1-/- hTDP1 cells, no CPT, ATP luminescence, 48 h; Potency, µM (doses to about 46.2 µM), for the others: at the highest dose activity change, negative = growth inhibition, actives largely listed as inhibitors; 15% of 420,000 active; further: potency means the concentration at half of the fitted maximal effect; nearly all actives have a fitted effect of over 55% in size
#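 DT40 Tdp1-/-;hTDP1 cells, no CPT (DMSO vehicle only), 400 cells/well; compounds pin-transferred; ≥48 hr, 37 °C; CellTiter-Glo 30 min RT dark, luminescence read.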
# IL-1B inflam inh – qHTS for Inhibitors of Inflammasome Signaling: IL-1-beta AlphaLISA Primary Screen | THP-1 LPS/ATP IL-1B secretion, AlphaLISA, 16 h; active compounds read low | activity change, % at 57.5 µM | 4.7% of 360,000 active; in the data active means activity change below about -50%; inconclusive means mostly about -30% to -49%
#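 THP-1 cells pretreated 1 hr with compounds (up to 57.5 uM final), then stimulated with LPS (250 ng/mL final) plus ATP (1.25 mM final); secreted IL-1B measured by AlphaLISA after 16 hr, decreased signal indicating inhibition.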
# ELG1 FLuc counter – qHTS screen for small molecules that inhibit ELG1-dependent DNA repair: Hit Confirmation in Cell-Based Luciferin Assay; cell-free firefly luciferase luminescence counter-screen, ViewLux; shares compounds with ELG1 DNA repair; AID 624247, 2012; Potency, µM (doses to about 46.1 µM), for the others: at the top dose activity change, negative = inhibition, hits mostly inhibitors; 3% of 350 active; further: potency means the concentration at half of the fitted maximal effect
# ELG1-Luc inh – HTS assay for small molecules that inhibit ELG1-dependent DNA repair in human embryonic kidney (HEK293T) cells expressing luciferase-tagged ELG1: Hit Confirmation. 68% of 670 active. HEK293T ELG1-luciferase levels, luminescence; cells co-treated with 5-fluorouridine. AID 624248, 2012. shares compounds with ELG1 DNA repair. Potency, µM (series often up to 46.1 µM), for the others: at the top dose activity change, negative = inhibition, most hits filed as inhibitors; further: potency means the concentration at half of the fitted maximal effect; nearly all actives have a fitted effect of over 55% in size
# ELG1-Luc MMS – inhibits ELG1-dependent repair under MMS stimulation in HEK293T cells. Potency, µM (doses to about 46.1 µM), inactives show at the highest dose activity change, negative = inhibition, hits mostly inhibitors. 53% of 670 active. HEK293T luciferase-tagged ELG1 level, MMS stimulated. shares compounds with ELG1 DNA repair; further: potency means the concentration at half of the fitted maximal effect; nearly all actives have a fitted effect of over 60% in size
# ELG1 5-FU – qHTS screen for small molecules that inhibit ELG1-dependent DNA repair: Hit Confirmation with 5FU Viability; shares compounds with ELG1 DNA repair; cell viability with 5-FU, ELG1-dependent repair; Potency, µM (series often up to 46.1 µM), without a hit: at the top dose activity change, negative = viability loss, actives largely listed as cytotoxic; 670 tested, under 10 active; AID 624250, 2012;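 further: ELG1-luc HEK293T cells cotreated with 5-fluorouridine at 10 µM final; potency means the concentration at half of the fitted maximal effect; viability measured 16 h after compound addition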
# ELG1 MMS viab – qHTS screen for small molecules that inhibit ELG1-dependent DNA repair: Hit Confirmation with MMS Viability; 33% of 670 active; Potency, µM (top dose mostly 46.1 µM), for the others: top-dose activity change, negative = viability loss, actives largely listed as cytotoxic; Cell viability with MMS, ELG1-dependent DNA repair; shares compounds with ELG1 DNA repair;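 further: ELG1-luc HEK293T cells co-treated with 10 µM MMS; potency means the concentration at half of the fitted maximal effect; viability read 16 h after compound addition; nearly all actives have a fitted effect of over 60% in size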
# Cell viab unstim – qHTS screen for small molecules that inhibit ELG1-dependent DNA repair: Hit Confirmation with Unstimulated Viability Assay | shares compounds with ELG1 DNA repair | cell viability counter-screen, unstimulated, luminescence | Potency, µM (doses to about 45.9 µM), for the others: at the top dose activity change, negative = loss of viability, usual class: cytotoxic | 8% of 900 active | AID 624252, 2012;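 further: potency means the concentration at half of the fitted maximal effect; compound exposure lasted 16 hours before reading; nearly all actives have a fitted effect of over 55% in size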
# FLuc biochem – qHTS screen for small molecules that inhibit ELG1-dependent DNA repair: Hit Confirmation in Biochemical Luciferin Assay; AID 624253, 2012; Potency, µM (doses to about 57.5 µM), inactives show at the top dose activity, negative = inhibition, usual class: inhibitors; purified firefly luciferase, luminescence counter-screen; 10% of 350 active; shares compounds with ELG1 DNA repair; further: potency means the concentration at half of the fitted maximal effect
# Starred values were filed as active, the others as inactive; ? = inconclusive; . = no result shown; [ ] = dose if it differs, or a comment. Unless noted, the call rests on the fitted dose curve; in most records, active means well fitted curve in the direction sought with a large enough effect; inconclusive means small, poorly fitted or top-dose-only effect, or another doubt; inactive means no such curve, though single readings can be large; an effect the other way counts as inactive or inconclusive. On the % scale 0 is the no-effect control and ±100 the full control effect.
SMILES,TDP1 inh,Giardia kill,DT40 TDP1 CPT,ELG1 DNA repair,TDP1 cell noCPT,IL-1B inflam inh,ELG1-Luc inh,ELG1-Luc MMS,ELG1 5-FU,ELG1 MMS viab,Cell viab unstim,others
O=C(CSc1nnc(-c2cccc(Cl)c2)o1)Nc1ccc2c(c1)OCCO2,-8%,2,-4%,?,-2%,-2,.,.,.,.,-1%,
CCOc1ccc(S(=O)(=O)N2CCC(C(=O)NC3CC3)CC2)cc1C,8%,6,-18%,0%,-14%,-7,.,.,.,.,.,
CC(=O)c1ccc(S(=O)(=O)N2CCN(CC(=O)Nc3ccnn3C3CCCC3)CC2)cc1,.,-4,-6%,.,-11%,43,.,.,.,.,.,
COc1cc(OC)c2c(-c3cccc(-c4ccc(C#N)cc4)c3)cc(=O)oc2c1,1%[56.1 µM],-25,2.1µM*,4.6µM*,4.1µM*,58,?,7.9µM*,?,7.1µM*,?,
O=c1nc2sc3ccccc3n2c(=O)n1-c1cccc(Cl)c1,5%,-3,?,?,?,0,.,.,.,.,-5%,ELG1 FLuc counter=82%;FLuc biochem=-6%
O=C(O)CCC(=O)Nc1cccc(-c2csc(-c3ccccc3)n2)c1,0%,-4,-17%,17%,?,11,.,.,.,.,.,
Nc1cc(=O)[nH]c(SCc2ccc(Cl)cc2Cl)n1,.,-2,8.2µM*,4.1µM*,7.3µM*,67,-12%,2.8µM*,6%,4µM*,-7%,
CCOc1ccc(C(=O)Nc2ccccc2OCc2cc(=O)n3ccccc3n2)cc1,0%,.,-3%,.,-15%,.,.,.,.,.,.,
COc1ccc(N2CC(NC(=O)COc3ccc4ccccc4c3)CC2=O)cc1 (stereo not given),3%,.,-22%,.,-14%,.,.,.,.,.,.,
COc1ccc(NC(=O)CN2CCC(C)CC2)cc1,2%,7,-1%,?,-7%,13,.,.,.,.,.,
CNC(=S)N1N=C(c2ccc(OC)cc2)CC1c1ccc(Cl)cc1Cl (stereo not given),.,28,-27%,4.6µM*,-26%,-24,?,-22%,?,-7%,3%,
COc1c(F)cc2[nH]c3c(c2c1F)CCNC3=O,.,-22,.,.,.,.,.,.,.,.,.,
Cc1ccc(-c2nnc(NCc3nc4ccccc4[nH]3)c3ccccc23)cc1S(=O)(=O)N1CCOCC1,0%,9,15µM*,4.6µM*,10µM*,-9,7.1µM*,16µM*,9%,?,?,
CC(OCc1ccccc1)C(NC(=O)OC(C)(C)C)C(=O)NC1COC2CC(n3cc(F)c(=O)[nH]c3=O)OC12 (stereo not given),12%,-23,.,.,.,.,.,.,.,.,.,
Cn1c(=O)c2c(ncn2CC(=O)OCCCC(=O)c2ccc(Br)cc2)n(C)c1=O,1%,-3,18µM*,?,6.5µM*,32,?,2.5µM*,-2%,2.2µM*,?,ELG1 FLuc counter=-3%;FLuc biochem=2%
CCOc1ccc(NC(=O)/C(C#N)=C/c2cn(CC(=O)O)c3ccccc23)cc1,9%,7,-23%,?,-17%,9,.,.,.,.,.,
CSc1sc(-c2ccnc(SCCS(C)(=O)=O)n2)c(-c2ccccc2)c1C#N,0%,-1,?,4.6µM*,18µM*,66,3.1µM*,0.56µM*,1%,0.63µM*,?,
C(=C\c1nc2ccccc2s1)/c1ccc2c(c1)OCO2,.,.,?,.,11µM*,.,.,.,.,.,-17%,ELG1 FLuc counter=20µM*;FLuc biochem=0.18µM*
COc1ccc(CCN2C(=O)c3cccc4c(C(=O)N5CCCCC5)ccc(c34)C2=O)cc1OC,1%,12,16µM*,3.7µM*,?,-3,7.9µM*,7.9µM*,?,11µM*,14µM*,
CCOc1cc(CNCCCN2CCOCC2)cc(Cl)c1OCC(=O)NC(C)(C)C,.,1,?,5%,?,-24,.,.,.,.,.,
O=C(CSc1nnc(-c2cccnc2)o1)Nc1ccccn1,0%,-15,-30%,?,-17%,-10,.,.,.,.,?,ELG1 FLuc counter=193%;FLuc biochem=-3%
